CYP2C9 act – activators of human CYP2C9 | P11712 | recombinant CYP2C9, luciferin-H conversion, luminescence; hits give high values; factor 1 = untreated enzyme, 0 = blocked | activation factor at 5 µM | 96,000 compounds, 1.4% hits | AID 1024;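 active = activation factor of 2 or more for CYP2C9 at a 5 µM dose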
Target sequence (P11712 whole entry, looked up): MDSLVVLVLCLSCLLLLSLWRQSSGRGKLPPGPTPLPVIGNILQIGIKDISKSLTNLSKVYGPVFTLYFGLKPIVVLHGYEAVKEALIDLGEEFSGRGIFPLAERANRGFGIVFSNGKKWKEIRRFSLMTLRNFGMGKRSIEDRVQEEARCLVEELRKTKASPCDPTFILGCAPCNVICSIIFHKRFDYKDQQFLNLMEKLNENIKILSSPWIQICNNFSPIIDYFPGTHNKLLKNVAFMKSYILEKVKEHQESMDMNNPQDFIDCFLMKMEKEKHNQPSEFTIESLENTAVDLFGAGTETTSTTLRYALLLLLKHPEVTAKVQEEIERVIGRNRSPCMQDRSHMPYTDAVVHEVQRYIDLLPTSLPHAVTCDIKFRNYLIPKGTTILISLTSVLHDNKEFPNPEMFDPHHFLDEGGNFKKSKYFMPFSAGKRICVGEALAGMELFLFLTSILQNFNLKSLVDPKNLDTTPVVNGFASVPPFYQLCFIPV
CYP2C9 inh – blocks human cytochrome P450 2C9; P11712; 96,000 compounds, 20% hits; CYP2C9 Supersomes, luciferin-H conversion, luminescence; inhibition, % at 5 µM;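 active = blocking of liver enzyme CYP2C9 beyond about 50% at 5 µM, limit read from the data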
CYP2C19 inh – inhibitors of human CYP2C19; 96,000 compounds, 21% hits; CYP2C19 Supersomes, luciferin-H EGE luminescence, 30 min; inhibition, % at 5 µM; P33261;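 active = CYP2C19 inhibition above a set limit at 5 µM in the primary screen, cut at about 50% in these data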
EphB4 antag – EphB4-ephrin-B2 interaction antagonism; 97,000 compounds, 0.15% hits; EphB4 LBD / TNYL-RAW-Alexa532 peptide, fluorescence polarization; AID 720; inhibition, % at 7 µM; P54760;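 active = inhibition above the screen-wide mean inhibition plus 3 SD, cut at about 15% in these data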
CYP2C19 act – cytochrome P450 2C19 (human) activation. P33261. recombinant CYP2C19, luciferin-H EGE luminescence; hits give high values; 0 = fully inhibited enzyme, 1 = untreated enzyme. activation factor at 5 µM. 96,000 tested, under 10 active. AID 1025;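 active = activation factor of at least 2 at 5 µM in the primary screen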
A number is an active result. Only some compounds are listed: those with a hit (about 27% of all), similar ones and a draw of the others.

For COC(=O)Cn1cnc2c(nnn2Cc2ccc(Cl)cc2)c1=O the results were CYP2C9 act inactive, CYP2C9 inh inactive, CYP2C19 inh inactive, EphB4 antag inactive and CYP2C19 act inactive.
C=CCn1c(NCCO)nc2c1c(=O)n(C)c(=O)n2C was read as CYP2C9 act inactive, CYP2C9 inh inactive, CYP2C19 inh inactive, EphB4 antag inactive and CYP2C19 act inactive.
Screening COc1cccc(Nc2nc(-c3sc(NC(=O)CC(C)C)nc3C)cs2)c1 returned CYP2C9 act inactive, CYP2C9 inh 85.6, CYP2C19 inh 83.7, EphB4 antag inactive and CYP2C19 act inactive.
`C/C(Cl)=C/Cc1c(C)[nH]c2ccc(C)cc2c1=O` gave CYP2C9 act inactive, CYP2C9 inh inactive, CYP2C19 inh inactive, EphB4 antag inactive and CYP2C19 act inactive.
Screening Cc1ccccc1C(=O)c1c[nH]c(C(N)=O)c1 returned CYP2C9 act inactive, CYP2C9 inh inactive, CYP2C19 inh inactive, EphB4 antag inactive and CYP2C19 act inactive.
Screening O=C(c1ccco1)N(CCCN1CCOCC1)c1nc(-c2ccc(Cl)cc2)cs1 returned CYP2C9 act inactive, CYP2C9 inh 92, CYP2C19 inh 87, EphB4 antag inactive and CYP2C19 act inactive.
`Cc1ccc(OCC(=O)NCC(=O)n2nc(C)cc2C)cc1` gave CYP2C9 act 2.3, CYP2C9 inh inactive, CYP2C19 inh inactive, EphB4 antag inactive and CYP2C19 act inactive.
`O=C(CSc1nc(O)cc(=O)n1-c1ccccc1)N1CCCCC1` gave CYP2C9 act inactive, CYP2C9 inh inactive, CYP2C19 inh inactive, EphB4 antag inactive and CYP2C19 act inactive.
For Cc1ccc(-c2ccc(=O)n(CC(=O)Nc3cccc(C(=O)N4CCN(C)CC4)c3)n2)cc1 the results were CYP2C9 act inactive, CYP2C9 inh inactive, CYP2C19 inh inactive, EphB4 antag inactive and CYP2C19 act inactive.
O=C1CC(N(O)c2ccccc2)C(=O)N1Cc1ccccc1 (stereo unspecified) was read as CYP2C9 act inactive, CYP2C9 inh inactive, CYP2C19 inh 78 and CYP2C19 act inactive.
`CC1=NN(c2ccccc2)C(=O)C1C(=O)c1ccc(Cl)cc1` (stereo unspecified) gave CYP2C9 act inactive, CYP2C9 inh 93.1, CYP2C19 inh inactive, EphB4 antag inactive and CYP2C19 act inactive.
COc1ccc(C(=O)Nc2ccc(F)cc2F)cc1OC was read as CYP2C9 act inactive, CYP2C9 inh inactive, CYP2C19 inh inactive, EphB4 antag inactive and CYP2C19 act inactive.
`COc1ccc(NS(=O)(=O)c2ccc(-n3nnc4ccccc43)c([N+](=O)[O-])c2)cc1` gave CYP2C9 act inactive, CYP2C9 inh 92.9, CYP2C19 inh 73.9, EphB4 antag inactive and CYP2C19 act inactive.
Screening Cc1ccccc1N1CCN(C(=O)c2ccccc2NC(=O)/C=C\C(=O)O)CC1 returned CYP2C9 act inactive, CYP2C9 inh inactive, CYP2C19 inh inactive, EphB4 antag inactive and CYP2C19 act inactive.
For CCOCCCNC(=O)c1cc2sc(Cl)cc2n1CC the results were CYP2C9 act inactive, CYP2C9 inh inactive, CYP2C19 inh 52.1 and CYP2C19 act inactive.
`COc1ccc(NC(=O)c2ccccc2NS(C)(=O)=O)cc1OC` gave CYP2C9 act inactive, CYP2C9 inh 57.0, CYP2C19 inh inactive, EphB4 antag inactive and CYP2C19 act inactive.
CCOc1ccc(C2C(C#N)=C(N)SC(N)=C2C#N)cc1OC was read as CYP2C9 act inactive, CYP2C9 inh 91.4, CYP2C19 inh 54.2 and CYP2C19 act inactive.
For c1cc2c(c(NCc3ccncc3)c1)CCCC2 the results were CYP2C9 act inactive, CYP2C9 inh 82, CYP2C19 inh 97 and CYP2C19 act inactive.
For O=C(c1ccc(Br)s1)N1CCN(C/C=C/c2ccccc2)CC1 the results were CYP2C9 act inactive, CYP2C9 inh inactive, CYP2C19 inh inactive, EphB4 antag inactive and CYP2C19 act inactive.
Screening CCn1c(=NC(=O)CSCC(=O)Nc2nccs2)sc2ccccc21 returned CYP2C9 act inactive, CYP2C9 inh 83.7, CYP2C19 inh 92.4, EphB4 antag inactive and CYP2C19 act inactive.
For Cc1ccc2cc(C(c3nnnn3C3CCCC3)N(Cc3ccccc3)Cc3ccco3)c(=O)[nH]c2c1 (stereo unspecified) the results were CYP2C9 act inactive, CYP2C9 inh inactive, CYP2C19 inh inactive, EphB4 antag inactive and CYP2C19 act inactive.
COC(=O)C(CC(=O)c1ccc(Br)cc1)n1ccnc1 (stereo unspecified) was read as CYP2C9 act inactive, CYP2C9 inh 80.8, CYP2C19 inh 95.5, EphB4 antag inactive and CYP2C19 act inactive.
For COC(=O)c1cn(NC(=O)C2CCCCC2)c(=O)c2ccccc12 the results were CYP2C9 act inactive, CYP2C9 inh inactive, CYP2C19 inh inactive and CYP2C19 act inactive.
COC(=O)c1cccc(NC(=O)CSc2nnnn2C)c1 was read as CYP2C9 act inactive, CYP2C9 inh inactive, CYP2C19 inh inactive, EphB4 antag inactive and CYP2C19 act inactive.
Screening COc1ccc(CC(=O)OCC(=O)NC(=O)NC(C)C)cc1 returned CYP2C9 act inactive, CYP2C9 inh inactive, CYP2C19 inh inactive, EphB4 antag inactive and CYP2C19 act inactive.
Screening Cc1ccc(OCC(=O)NC2=NCCS2)cc1 returned CYP2C9 act inactive, CYP2C9 inh inactive, CYP2C19 inh inactive, EphB4 antag inactive and CYP2C19 act inactive.
Screening CC(C)(C)c1[nH]nc2c1C(c1ccoc1)C(C#N)=C(N)O2 (stereo unspecified) returned CYP2C9 act inactive, CYP2C9 inh inactive, CYP2C19 inh inactive, EphB4 antag inactive and CYP2C19 act inactive.
Screening C/C(Cn1nc([N+](=O)[O-])cc1C)=N\NC(=O)c1ccc(C(C)(C)C)cc1 returned CYP2C9 act inactive, CYP2C9 inh inactive, CYP2C19 inh inactive, EphB4 antag inactive and CYP2C19 act inactive.
For O=[N+]([O-])c1ccc2nc(/C=C/c3ccc(Cl)cc3)[nH]c2c1 the results were CYP2C9 act inactive, CYP2C9 inh inactive, CYP2C19 inh inactive, EphB4 antag inactive and CYP2C19 act inactive.
Screening COc1ccc(-c2noc(CN3C(=O)c4ccccc4C3=O)n2)cc1 returned CYP2C9 act inactive, CYP2C9 inh inactive, CYP2C19 inh inactive, EphB4 antag inactive and CYP2C19 act inactive.
`O=C(CCSc1ccccc1)NC1CCCC1` gave CYP2C9 act inactive, CYP2C9 inh inactive, CYP2C19 inh 83 and CYP2C19 act inactive.
Cc1ccc(-c2csc3ncnc(N4CCN(C(=O)c5ccccc5)CC4)c23)cc1 was read as CYP2C9 act inactive, CYP2C9 inh 79, CYP2C19 inh 73, EphB4 antag inactive and CYP2C19 act inactive.
Cc1nc2scc(-c3cccs3)c2c(=O)o1 was read as CYP2C9 act inactive, CYP2C9 inh 55, CYP2C19 inh 80, EphB4 antag inactive and CYP2C19 act inactive.
NC(=O)C1CCN(C(=O)c2ccc(Oc3ccccc3)cc2)CC1 was read as CYP2C9 act inactive, CYP2C9 inh 56, CYP2C19 inh inactive, EphB4 antag inactive and CYP2C19 act inactive.
`COc1ccccc1NC(=O)Nc1ccnn1C1CCCCC1` gave CYP2C9 act inactive, CYP2C9 inh inactive, CYP2C19 inh 56.2 and CYP2C19 act inactive.

Compound activity: PubChem, several laboratories
